# Bioassay records from PubChem BioAssay.
# The list is not random: actives were taken first. Their share in the collection is about 1.9%.
# RXFP1 agonist – qHTS Assay for Agonists of the Relaxin Receptor RXFP1; Relaxin receptor 1 (Homo sapiens), Q9HBX9; HEK293T-RXFP1 cAMP TR-FRET, 30 min; response scale: percent of porcine relaxin response, buffer zero; Potency, µM (doses to about 57.5 µM), hits mostly activators; 370,000 compounds, 0.3% hits; also: nearly all actives have a fitted effect of over 60% in size
# Target sequence (Q9HBX9 whole entry, looked up): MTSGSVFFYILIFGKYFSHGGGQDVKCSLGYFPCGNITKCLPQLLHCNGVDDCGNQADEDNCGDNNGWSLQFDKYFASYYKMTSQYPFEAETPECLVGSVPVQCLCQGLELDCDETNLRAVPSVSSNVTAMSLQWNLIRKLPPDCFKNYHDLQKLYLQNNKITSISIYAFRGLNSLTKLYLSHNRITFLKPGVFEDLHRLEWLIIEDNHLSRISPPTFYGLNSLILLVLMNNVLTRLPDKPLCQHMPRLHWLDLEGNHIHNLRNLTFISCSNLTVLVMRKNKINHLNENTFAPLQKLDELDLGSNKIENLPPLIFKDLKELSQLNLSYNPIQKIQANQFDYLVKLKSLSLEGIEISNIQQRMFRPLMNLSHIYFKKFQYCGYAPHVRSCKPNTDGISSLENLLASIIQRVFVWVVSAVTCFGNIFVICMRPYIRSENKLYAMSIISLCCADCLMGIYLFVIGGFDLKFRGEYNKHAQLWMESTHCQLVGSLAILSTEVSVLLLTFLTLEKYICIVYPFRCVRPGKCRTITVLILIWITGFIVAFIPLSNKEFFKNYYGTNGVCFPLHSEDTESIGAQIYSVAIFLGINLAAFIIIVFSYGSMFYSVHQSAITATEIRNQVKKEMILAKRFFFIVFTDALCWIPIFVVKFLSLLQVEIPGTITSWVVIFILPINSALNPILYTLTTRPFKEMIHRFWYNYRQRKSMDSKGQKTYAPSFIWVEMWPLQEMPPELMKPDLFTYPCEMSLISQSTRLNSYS
#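 Agonist response is measured as cAMP accumulation in an RXFP1-transfected HEK293T line under PDE4 inhibition. Values are scaled between buffer-only and 29 nM porcine relaxin, and EC50s come from standard Hill equation fits.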
# BRCA1 expr up – qHTS Assay to Identify Small Molecule Activators of BRCA1 Expression; MCF7-BRCA1-FFLuc reporter, luminescence, 48 h; response scale: scaled: vehicle 0%, 10 µM genistein 100%; Potency, µM (series often up to 46.1 µM), usual class: activators; 380,000 compounds, 1.1% hits; also: nearly all actives have a fitted effect of over 80% in size
#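 48 h compound treatment of MCF7-BRCA1-FFLuc cells (phenol-red free MEM, 37 °C), then 15 min with luciferase substrate and luminescence imaging.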
# Giardia kill – Small Molecules that selectively kill Giardia lamblia: qHTS | Giardia lamblia trophozoite viability | activity change, % at 7.66 µM, hits read low | 340,000 compounds, 0.15% hits; in the data active = activity change below about -80%; inconclusive = between about -30% and that limit;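 also: parasites exposed to compound for two days anaerobically before the ATP read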
#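 Giardia trophozoites, 100 cells per well, were exposed to compounds for 48 hrs at 37 deg C under anaerobic conditions; viability was then read as ATP content by bioluminescence after 15-30 min at room temperature.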
# RXFP1 antag – qHTS Assay for Antagonists of the Relaxin Receptor RXFP1; Relaxin receptor 1 (Homo sapiens), Q9HBX9; AID 1259400, 2018; 350,000 compounds, 0.59% hits; HEK293-RXFP1, relaxin-stimulated cAMP HTRF, 30 min; stronger effect = lower value; activity change, negative = inhibition, % at 57.5 µM;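 active = activity change of -60% or lower, but not beyond a set lower limit; inconclusive = change between -60% and -40%, or beyond the set limit; inactive = change above -40%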
# IL-2 act – qHTS of IL-2 Activators; IL-2 activation reporter assay, cell-based qHTS; stimulated with anti-CD3/CD4/CD28 beads; in transgenic mouse T cells; activation, % (series mostly up to about 46 µM); 360,000 compounds, 0.065% hits; in the data active = activation above about 50%; inconclusive = mostly about 30% to 49%
#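 Readout is EGFP and DsRed signal by fluorescent plate cytometry after 18 h at 37 degrees C. Transgenic mouse T cells (750/well) received compound for 60 min before bead stimulation (anti-CD3, anti-CD4, anti-CD28); memory T cells served as non-tolerant control.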
# NPSR antag – qHTS Assay for Antagonists of the Neuropeptide S Receptor: cAMP Signal Transduction | Q6W5P4 | CHO-NPSR cells, cAMP TR-FRET, antagonist mode | Potency, µM (top dose mostly 38.3 µM), most hits filed as inhibitors | 220,000 compounds, 1% hits | AID 1461, 2008; also: nearly all actives have a fitted effect of over 50% in size
# Numbers stand for hits; n = inactive; u = inconclusive; x = not tested or not shown. Unless noted, calls follow the shape of the dose curve; as a rule, active = well fitted curve in the direction sought with a large enough effect; inconclusive = small, poorly fitted or top-dose-only effect, or another doubt; inactive = no such curve, though single readings can be large; an effect the other way counts as inactive or inconclusive.
SMILES,RXFP1 agonist,BRCA1 expr up,Giardia kill,RXFP1 antag,IL-2 act,NPSR antag
CC(=O)c1sc(N/N=C\c2c(O)ccc3ccccc23)nc1C,x,n,n,-82.2,n,x
NC[C@H]1O[C@H](O[C@H]2[C@H](O)[C@@H](O[C@H]3O[C@H](CO)[C@@H](O)[C@H](N)[C@H]3O)[C@H](N)C[C@@H]2N)[C@H](N)[C@@H](O)[C@@H]1O,x,x,x,n,x,x
CCCN(C(=O)c1noc2c1COc1ccc(C)cc1-2)c1ccc(Cl)c(Cl)c1,n,n,x,x,x,x
Cc1cc(Nc2ccc([N+](=O)[O-])cc2)nc2ccccc12,n,n,n,n,n,n
CC(C)(C)c1cc(NC(=O)c2cccnc2)no1,n,7.1µM,n,n,n,n
CCn1nc(-c2ccc(C)cc2)nc2c(=O)n(C)c(=O)nc1-2,x,n,-102,x,x,x
Cc1csc(SCc2nnc(-c3ccccc3Br)o2)n1,n,u,n,n,n,n
Brc1ccc(-c2nn3c(-c4ccco4)nnc3s2)o1,13µM,n,n,n,n,u
O=C(N/N=C/c1ccc([N+](=O)[O-])s1)c1ccccc1Br,n,n,-95.9,n,n,n
COc1ccc(OC)c(NC(=O)CSc2cn(CC(=O)N3CCCCCC3)c3ccccc23)c1,u,x,x,n,x,x
CN(C)CCCNc1nccc(N2CCN(C)CC2)n1,x,n,x,x,x,x
C/C(=N\NC(=O)c1cccc(C)c1O)c1ccc(NC(=O)Cc2ccccc2)cc1,n,5µM,n,n,n,x
COc1ccc(-c2csc(Nc3cccc(C)n3)n2)cc1,n,u,n,n,n,x
CCc1nn(CCCC(=O)NCc2ccc(OC)c(OC)c2)c(=O)c2cc3occc3n12,n,x,x,n,x,x
CN(C)c1ccc(C(=O)c2ccc(O)cc2O)cc1,n,u,n,n,n,n
N#Cc1ccc(Oc2ccc(S(=O)(=O)N3CCCCC3)cn2)cc1,n,n,n,n,n,x
COc1ccccc1C1NC(c2ccc3c(c2)OCO3)=CC(c2cc(Br)ccc2O)N1 (configuration not stated),x,n,n,x,x,x
O=C(c1cccs1)N1CCc2c([nH]c3ccccc23)C1c1ccc(Cl)cc1 (configuration not stated),n,n,n,n,n,10µM
CCc1ccc(NC(=O)CCCN2C(=O)C3CC=CCC3C2=O)cc1 (configuration not stated),n,7.9µM,n,n,n,x
COc1cc(C(=O)Nc2cccc(OCc3cc(=O)n4c(C)csc4n3)c2)cc(OC)c1OC,n,n,x,x,x,x
O=C(OCc1ccccc1)N(CCCCN(CCCNCc1ccccc1)C(=O)OCc1ccccc1)CCCNCc1ccccc1,x,n,n,-94.1,n,x
Cc1nc(COC(=O)c2c(C)nn(-c3ccccc3)c2C)cs1,n,13µM,n,n,n,n
O=C(Nc1ncc([N+](=O)[O-])s1)C1CC(=O)N(c2ccc(F)cc2)C1 (configuration not stated),n,n,-86,n,n,x
CC(=O)Nc1ccc2[nH]ccc2c1,n,n,n,x,n,x
Cc1cc(C)n(-c2ccc(C(=O)Nc3ccc4c(c3)OCO4)cc2)n1,n,u,n,n,n,n
SMILES,RXFP1 agonist,BRCA1 expr up,Giardia kill,RXFP1 antag,IL-2 act,NPSR antag
O=C(Cc1ccc(Cl)cc1)Nc1cc(Cl)ccn1,x,7.1µM,n,n,n,x
COC(=O)c1ccccc1NC(=O)CCS(=O)(=O)c1nc(-c2ccc3c(c2)OCO3)cc(C(F)(F)F)n1,n,x,x,-62.9,x,x
CCOc1ccc(C(=O)Cc2cc3cccc(OC)c3oc2=O)cc1,n,n,n,n,n,x
COc1ccc(CCOC(=O)c2ccc(NC(=O)CC#N)cc2)cc1,n,n,n,n,n,x
CC1CCC2(CC1)Nc1ccccc1C(=O)N2c1ccccc1 (configuration not stated),n,u,n,n,n,n
O=C(O)Cc1ccc2c(c1)C(=O)c1ccccc1CO2,x,x,x,n,x,x
OC[C@]1(O)OC[C@@H](O)[C@H](O)[C@@H]1O,x,x,x,n,x,x
CCn1c(SCC(=O)NCc2ccco2)nnc1-c1cccc(N(C)C)c1,x,n,x,x,x,x
Cc1nnc(NC(=O)c2cc3ccccc3o2)s1,n,7.08µM,n,n,n,x
COc1ccc(C2/C=C\CN([S+](=O)([O-])c3ccc4ccccc4c3)C(C)C(=O)N2Cc2ccc(F)cc2)cc1 (configuration not stated),x,x,n,x,x,x
COc1cc(-c2noc(-c3ccc(NCC4CCCO4)c([N+](=O)[O-])c3)n2)cc(OC)c1OC (configuration not stated),n,n,x,x,x,x
COc1ccccc1CNc1nc(-c2ccco2)nn1C(=O)c1ccccc1[N+](=O)[O-],n,x,x,n,x,x
CN(C)S(=O)(=O)c1cccc(COc2ncnc3c(Cl)cc(Cl)cc23)c1,16µM,n,n,n,n,x
O=c1nc2ccccn2c2ccc(S(=O)(=O)N3CCCCC3)cc12,20µM,n,n,n,n,x
Cc1c(O)c2c(c(C(=O)/C=C/c3ccccc3)c1O)OC(C)(C)C=C2,x,n,x,x,x,x
Cc1[nH]n(C(N)=S)c(=O)c1N=Nc1ccc(Br)cc1,n,4.5µM,n,n,n,x
Cc1ccc(NC(=S)NC2CCSc3ccccc32)cc1 (configuration not stated),n,n,n,-62,n,x
O=C(CC1C(=O)N(c2ccccc2)C(=S)N1c1ccccc1)c1ccc(Br)cc1 (configuration not stated),n,n,n,-73,n,n
Cc1[nH]c2ccccc2c1CCN(Cc1cccnc1)C(=S)Nc1cccc(F)c1,n,n,u,n,n,n
Cc1cccc(Cn2cc3c(=O)n(CC(=O)Nc4ccc(C)c(F)c4)nc-3c3cc(F)ccc32)c1,n,x,x,n,x,x
Nc1nc(SCc2ccc(Cl)cc2Cl)nc2nc3c(cc12)CCCC3,n,n,n,n,82,n
Cc1nnc(Sc2cc(NCCO)c([N+](=O)[O-])c3nonc23)s1,n,n,n,-82,n,n
Cc1ccccc1C(=O)N/N=C/c1cccc2ccccc12,n,13µM,n,n,n,x
Cc1ccc(Nc2c(-c3ccc(C)s3)nc3cccc(C)n23)cc1,x,n,n,x,x,x
CCSc1nc2c(cnn2-c2ccccc2)c(=O)n1N,n,5.01µM,n,n,n,n
COc1ccc(C2N=C(Nc3nc4ccccc4o3)NC3=C2C(=O)CC(C)(C)C3)cc1 (configuration not stated),x,n,n,x,x,x
